Out of some 5,500 compounds screened, about 2,000 (36%) were called active. About 18% were inconclusive and are not listed. Cut-off read from the data, not from the text of the source: active = normalized growth mostly below about 0.91 (no sharp cut-off); inconclusive = no clear call, values can overlap the other calls; inactive = mostly above about 0.92. Some of the results follow.
Experiment: chemical genetic growth profiling, strain panel (AID 1159580);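 note: tested at 20 µM; growth read once vehicle control cultures reached saturation at 30 °C; 1 = growth at the plate median or of vehicle wells; lower values mean less growth of the strain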
Settings: growth OD

Measured: normalized growth

CNC(=O)O/N=C(\C)SC
inactive: S. cerevisiae deletion strains, locus YJR075W, strain HOC1, active compounds read low 0.99 | S. cerevisiae deletion strains, locus YKL009W, strain mrt4, active compounds read low 1.02 | S. cerevisiae deletion strains, locus YKL068W, active compounds read low 0.986 | S. cerevisiae deletion strains, locus YKL085W, strain MDH1 (second series), active compounds read low 0.985 | S. cerevisiae deletion strains, locus YKL085W, strain MDH1, active compounds read low 0.985 | S. cerevisiae deletion strains, locus YKL160W, strain elf1, active compounds read low 1 | S. cerevisiae deletion strains, locus YKL190W, strain CNB1, active compounds read low 1 | S. cerevisiae deletion strains, locus YKR001C, strain vps1, active compounds read low 0.999 | S. cerevisiae deletion strains, locus YKR026C, strain gcn3, active compounds read low 0.999 | S. cerevisiae deletion strains, locus YKR091W, strain srl3, active compounds read low 1 | S. cerevisiae deletion strains, locus YLL001W, strain dnm1, active compounds read low 1 | S. cerevisiae deletion strains, locus YLL026W, active compounds read low 1 | S. cerevisiae deletion strains, locus YLL041C, strain sdh2, active compounds read low 0.999 | S. cerevisiae deletion strains, locus YLR027C, strain aat2, active compounds read low 0.987 | S. cerevisiae deletion strains, locus YLR039C, strain RIC1, active compounds read low 1.01 | S. cerevisiae deletion strains, locus YLR058C, strain SHM2, active compounds read low 1.01 | S. cerevisiae deletion strains, locus YLR102C, strain apc9, active compounds read low 0.99 | S. cerevisiae deletion strains, locus YLR113W, strain HOG1, active compounds read low 1.01 | S. cerevisiae deletion strains, locus YLR221C, strain rsa3, active compounds read low 1 | S. cerevisiae deletion strains, locus YLR258W, strain gsy2, active compounds read low 0.994 | S. cerevisiae deletion strains, locus YLR262C, strain YPT6 (second series), active compounds read low 1.03 | S. cerevisiae deletion strains, locus YLR262C, strain YPT6, active compounds read low 1.05 | S. cerevisiae deletion strains, locus YLR268W, strain sec22, active compounds read low 0.994 | S. cerevisiae deletion strains, locus YLR320W, strain mms22, active compounds read low 0.995 | S. cerevisiae deletion strains, locus YLR330W, strain CHS5, active compounds read low 1.01 | S. cerevisiae deletion strains, locus YLR342W, strain FKS1 (second series), active compounds read low 1.02 | S. cerevisiae deletion strains, locus YLR342W, strain FKS1, active compounds read low 0.997 | S. cerevisiae deletion strains, locus YLR357W, strain rsc2, active compounds read low 0.983 | S. cerevisiae deletion strains, locus YLR370C, strain arc18, active compounds read low 1 | S. cerevisiae deletion strains, locus YLR371W, strain rom2, active compounds read low 0.98 | S. cerevisiae deletion strains, locus YLR384C, strain iki3, active compounds read low 1 | S. cerevisiae deletion strains, locus YLR418C, strain cdc73, active compounds read low 1.01 | S. cerevisiae deletion strains, locus YML016C, strain PPZ1, active compounds read low 1.01 | S. cerevisiae deletion strains, locus YML032C, strain rad52, active compounds read low 0.981 | S. cerevisiae deletion strains, locus YML120C, strain ndi1, active compounds read low 1.01 | S. cerevisiae deletion strains, locus YML124C, strain tub3, active compounds read low 0.978 | S. cerevisiae deletion strains, locus YMR058W, strain fet3, active compounds read low 1 | S. cerevisiae deletion strains, locus YMR078C, strain ctf18, active compounds read low 0.985 | S. cerevisiae deletion strains, locus YMR125W, strain sto1, active compounds read low 0.999 | S. cerevisiae deletion strains, locus YMR129W, active compounds read low 0.999 | S. cerevisiae deletion strains, locus YMR205C, strain PFK2, active compounds read low 1.01 | S. cerevisiae deletion strains, locus YMR223W, strain ubp8, active compounds read low 0.991 | S. cerevisiae deletion strains, locus YMR231W, strain pep5, active compounds read low 0.982 | S. cerevisiae deletion strains, locus YMR263W, strain SAP30, active compounds read low 1.02 | S. cerevisiae deletion strains, locus YMR307W, strain GAS1, active compounds read low 1.02 | S. cerevisiae deletion strains, locus YNL067W, strain RPL9B, active compounds read low 1.01 | S. cerevisiae deletion strains, locus YNL071W, strain lat1, active compounds read low 1.01 | S. cerevisiae deletion strains, locus YNL128W, strain TEP1, active compounds read low 1.01 | S. cerevisiae deletion strains, locus YNL153C, strain GIM3, active compounds read low 0.996 | S. cerevisiae deletion strains, locus YNL183C, strain NPR1, active compounds read low 0.997 | S. cerevisiae deletion strains, locus YNL209W, strain ssb2, active compounds read low 0.996 | S. cerevisiae deletion strains, locus YNL233W, strain BNI4, active compounds read low 1.03 | S. cerevisiae deletion strains, locus YNL248C, strain rpa49, active compounds read low 1 | S. cerevisiae deletion strains, locus YNL250W, strain rad50, active compounds read low 0.974 | S. cerevisiae deletion strains, locus YNL271C, strain bni1, active compounds read low 0.991 | S. cerevisiae deletion strains, locus YNL298W, strain CLA4, active compounds read low 0.988 | S. cerevisiae deletion strains, locus YNL307C, strain MCK1, active compounds read low 0.981 | S. cerevisiae deletion strains, locus YNL322C, strain KRE1 (second series), active compounds read low 0.995 | S. cerevisiae deletion strains, locus YNL322C, strain KRE1, active compounds read low 1.01 | S. cerevisiae deletion strains, locus YNR049C, strain mso1, active compounds read low 0.998 | S. cerevisiae deletion strains, locus YNR052C, strain pop2, active compounds read low 0.988 | S. cerevisiae deletion strains, locus YOL006C, strain TOP1, active compounds read low 1.07 | S. cerevisiae deletion strains, locus YOL012C, strain htz1 0.858 | S. cerevisiae deletion strains, locus YOL147C, strain pex11, active compounds read low 0.976 | S. cerevisiae deletion strains, locus YOR001W, strain rrp6, active compounds read low 0.989 | S. cerevisiae deletion strains, locus YOR061W, strain CKA2, active compounds read low 1.01 | S. cerevisiae deletion strains, locus YOR069W, strain VPS5, active compounds read low 1 | S. cerevisiae deletion strains, locus YOR070C, strain gyp1, active compounds read low 0.995 | S. cerevisiae deletion strains, locus YOR080W, strain dia2, active compounds read low 0.996 | S. cerevisiae deletion strains, locus YOR083W, strain WHI5, active compounds read low 1 | S. cerevisiae deletion strains, locus YOR106W, strain vam3, active compounds read low 1.01 | S. cerevisiae deletion strains, locus YOR136W, strain idh2, active compounds read low 0.978 | S. cerevisiae deletion strains, locus YOR144C, strain elg1, active compounds read low 0.977 | S. cerevisiae deletion strains, locus YOR184W, strain ser1, active compounds read low 0.993 | S. cerevisiae deletion strains, locus YOR231W, strain MKK1, active compounds read low 1.05 | S. cerevisiae deletion strains, locus YOR265W, strain rbl2, active compounds read low 1.02 | S. cerevisiae deletion strains, locus YOR270C, strain vph1, active compounds read low 1.02 | S. cerevisiae deletion strains, locus YOR290C, strain snf2, active compounds read low 0.981 | S. cerevisiae deletion strains, locus YOR316C, strain cot1, active compounds read low 0.983 | S. cerevisiae deletion strains, locus YPL051W, strain arl3, active compounds read low 1.02 | S. cerevisiae deletion strains, locus YPL055C, strain LGE1, active compounds read low 1.03 | S. cerevisiae deletion strains, locus YPL078C, strain atp4, active compounds read low 0.997 | S. cerevisiae deletion strains, locus YPL106C, strain sse1, active compounds read low 0.982 | S. cerevisiae deletion strains, locus YPL240C, strain hsp82, active compounds read low 0.998 | S. cerevisiae deletion strains, locus YPL241C, strain CIN2, active compounds read low 1 | S. cerevisiae deletion strains, locus YPL256C, strain CLN2, active compounds read low 1.05 | S. cerevisiae deletion strains, locus YPR119W, strain clb2, active compounds read low 0.985 | S. cerevisiae deletion strains, locus YPR141C, strain kar3, active compounds read low 0.989 | S. cerevisiae deletion strains, locus YPR163C, strain tif3, active compounds read low 0.976 | S. cerevisiae deletion strains, locus YPR167C, strain met16, active compounds read low 0.986 | S. cerevisiae deletion strains, strain wtn01, active compounds read low 0.997 | S. cerevisiae strains, strain wild type, active compounds read low 1

— PubChem BioAssay AID1159580 (chemical genetic matrix, 2015)
